Data: PubChem BioAssay (NCATS)
Records with an inconclusive call do not appear. Active and inactive are the calls of the source. Calls come from the whole dose curve; as a rule, active = well fitted activation curve with a large enough effect; inconclusive = small, poorly fitted or top-dose-only effect; inactive = flat fitted curve, though single readings scatter.

Test: Primary redox qHTS assay for identification of artifact compounds. (AID 1845223);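 note: 0% = DMSO and 100% = reference compound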
Details: Amplex Red/HRP redox cycling with DTT, fluorescence; series mostly up to 53.8 µM; redox activity (% of DA3003): at the top concentration
How it was run: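 Amplex Red (25 uM) and HRP (250 mU/mL) in HBSS, with compounds for 15 min, then 250 uM DTT for 30 min, room temperature, dark. Fluorescence 525/598 nm read; normalized to DMSO and 10 uM DA3003; Hill fit.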

Structure (SMILES)	redox activity (% of DA3003)
Cc1ccnc(NC(=O)C(C)c2cccc(C(=O)c3ccccc3)c2)c1 (stereo not given)	-0.618% (inactive)
O=c1cc(NCCCN[C@@H]2CCOc3c(Br)cc(Br)cc32)[nH]c2ccsc12	10.1% (inactive)
CC(C)c1ccc(-c2cc(=O)c3ccccc3o2)cc1	-0.765% (inactive)
CN(C)CCOc1cc(NS(=O)(=O)c2c(Cl)cc(C(F)(F)F)cc2Cl)ccc1Cl	-1.11% (inactive)
Nc1cccc(CNC(=O)c2ccc(Oc3ccc(OCc4cccc(F)c4)cc3)nc2)c1	2.1% (inactive)
C/C=C(\C)C(=O)OC1C(C)C2(O)C(C=C(CO)CC3(O)C(=O)C(C)=CC32)C2C(C)(C)C12OC(=O)C(C)C (stereo not given)	-2.15% [at 25.6 µM] (inactive)
O=C(c1cc(Cc2n[nH]c(=O)c3ccccc23)ccc1F)N1CCCNCC1	-6.25% (inactive)
O=S(=O)(N[C@H]1CCCC[C@@H]1N1CCOCC1)c1ccc(Cl)cc1	15.6% (inactive)
Cc1ccccc1CN1CCn2c1nc1c(c2=O)CN(Cc2ccccc2)CC1	-4.55% (inactive)
Nc1nc(Nc2ccc3c(c2)CCC(N2CCCC2)CC3)nn1-c1cc2c(nn1)-c1ccccc1CCC2 (stereo not given)	-5.16% (inactive)
Cc1ccc(N2CCN(CCC3NC(=O)c4ccccc43)CC2)cc1C (stereo not given)	8.85% (inactive)
Cc1c(NC(=O)OCC2COCCN2)cn2ncnc(Nc3ccc4c(cnn4Cc4cccc(F)c4)c3)c12 (stereo not given)	15.2% (inactive)
CC(=O)C1(C)CCC2C3C=C(C)C4=CC(=O)CCC4(C)C3CCC21C (stereo not given)	0.0124% (inactive)
O=C(CN1C2=NCCN2c2ccccc21)c1ccc(-c2ccccc2)cc1	9.78% (inactive)
CC(C)(C)c1ccc(C(=O)Nc2cn3cc(-n4ccnc4)ccc3n2)cc1	-7.85% (inactive)
O=C(Nc1cccc([N+](=O)[O-])c1)c1cccc(S(=O)(=O)N2CCCCCC2)c1	-3.86% (inactive)
CC1(C)CCCC2(C)C1C(OC(=O)/C=C/C=C/C=O)C=C1COC(=O)C12O (stereo not given)	1.74% [at 25.6 µM] (inactive)
COc1cc(CCO)ccc1O[C@@H]1O[C@H](CO)[C@@H](O)[C@H](O)[C@H]1O	-7.76% (inactive)
Cc1ccc(N2CCN(S(=O)(=O)N3CCCCC3)CC2)c(C)c1	11.5% (inactive)
Cc1cccc(C#Cc2cc(F)cc(C#N)c2)n1	-6.05% (inactive)

Structure (SMILES)	redox activity (% of DA3003)
CCCn1cc2c(nc(NC(=O)Nc3ccc(OC)cc3)n3nc(-c4ccco4)nc23)n1	-0.395% (inactive)
CC(C)c1ccc(NC(=O)Cn2cnc3c2c(=O)n(C)c(=O)n3C)cc1	-2.98% (inactive)
C=C1C(=O)O[C@@H]2[C@H]1CCC(C)=C(CCC(=O)O)[C@@]2(C)O	-8.13% (inactive)
CC(C)(C)c1ccc2c(c1)CC[C@H]2NC(=O)Nc1cccc2[nH]ncc12	-0.35% (inactive)
COc1c(F)cccc1C(=O)N1C[C@@H](C)CC[C@H]1CNc1ccc(Br)cn1	5.35% (inactive)
CC1=C(c2ccc(NC(=O)c3c(F)cccc3F)cc2)CN(c2nccs2)CC1	-3.5% (inactive)
CCC(C)C(=O)OC1C(C)C2(O)C(C=C(CO)CC3(O)C(=O)C(C)=CC32)C2C(C)(C)C12OC(=O)C(C)C (stereo not given)	3.61% [at 25.6 µM] (inactive)
COc1ccc(-n2c(SCCCN3C(=O)c4cccc5cccc(c45)C3=O)nnc2-c2ccncc2)cc1	-5.34% (inactive)
NS(=O)(=O)c1ccc(NC(=O)Nc2ccc(F)cc2)cc1	-1.69% (inactive)
Cc1c(C(=O)NCc2cccnc2)nn(-c2ccc(Cl)cc2Cl)c1-c1ccc(Cl)cc1	0.0269% (inactive)
C=C(C)[C@@H]1CC=C(COC(=O)NC(=O)c2ncn3c(=O)n(C)nnc23)CC1	-2.02% (inactive)
CN(C)C(=O)COC(=O)c1cc(-c2ccc(C3CCNCC3)cc2)c2ccc(-c3ccc(C(F)(F)F)cc3)cc2c1	7.77% (inactive)
C/C(=C/CO)CCC1C(C)CCC2C(C)(C)CCCC12C (stereo not given)	-17% (inactive)
CCOc1ccc(CCNC(=O)c2cc3sc(Cl)cc3n2C)cc1OCC	-6.94% (inactive)
C=C1C(=O)OC2C=C(C)CC/C=C(\CO)CC(O)C12 (stereo not given)	9.49% (inactive)
OC1C=C2C3CN(Cc4cc5c(cc43)OCO5)C2CC1O (stereo not given)	-11.3% (inactive)
C[C@@H]1CC[C@@]23CC[C@]4(C)[C@@](C=CC5[C@@]6(C)CC[C@H](O)C(C)(C)C6CC[C@]54C)(OC2=O)C3[C@H]1C (stereo not given in full)	16.1% [at 25.6 µM] (inactive)
CCCNCCc1ccc(NS(=O)(=O)c2ccc(OC(F)(F)F)cc2)cc1	-5.54% (inactive)
CC1(C)C2CCC(CO[C@@H]3O[C@H](CO[C@@H]4OC[C@](O)(CO)[C@H]4O)[C@@H](O)[C@H](O)[C@H]3O)C1C2 (stereo not given in full)	-15.3% [at 25.6 µM] (inactive)
CC(C)(Cc1ccccc1)NCC(O)c1ccc(O)c(NS(C)(=O)=O)c1 (stereo not given)	-4.57% (inactive)
